Some test systems named below: SR leukemia; RPMI-8226 leukemia; OVCAR-8 ovarian; OVCAR-5 ovarian; OVCAR-4 ovarian; SK-OV-3 ovarian; IGROV1 ovarian; OVCAR-3 ovarian; HS 578T breast; NCI/ADR-RES ovarian; T-47D breast; BT-549 breast; MDA-MB-435 melanoma; SW-620 colon; MCF7 breast; HCT-116 colon; HCC-2998 colon; KM12 colon; MDA-MB-468 breast.
Experiment in all cases: NCI-60 one-dose screen, 48 h (100 = growth as untreated, 0 = no growth, -100 = all killed)
What all share (details): 10 µM unless noted

About 83,000 compounds went through this panel and 20% of them were active in at least one assay; those are over-represented in the sample as a whole.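 Percent growth is the endpoint: 0 to 100 indicates growth inhibition (40 means 60% inhibition), 0 means no net growth, and negative values indicate cell death.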 A number with no mark means an inactive call. Active and inactive are the calls of the source. The calls were made as follows: active = growth percent below 10; inactive = the rest.

Consider `Clc1cccc(-c2ccc(OCCCN3CCN(c4ccncc4)CC3)cc2)c1`, for which the growth in the assay on SR leukemia is -38.5% (active); in the assay on RPMI-8226 leukemia it was -39.1% (active); with OVCAR-8 ovarian, 37.9%; in the assay with OVCAR-5 ovarian, 69.7%; in the assay on OVCAR-4 ovarian, 38.2%; with SK-OV-3 ovarian, 30.1%. In addition, the growth with IGROV1 ovarian is 49.6%; in the assay on OVCAR-3 ovarian, 0.45% (active); with HS 578T breast, -2.27% (active); in the assay with NCI/ADR-RES ovarian, 5.66% (active); with T-47D breast it was -37.5% (active); with BT-549 breast it was 20.4%. Moreover, the growth in the assay on MDA-MB-435 melanoma is -51.6% (active); in the assay on SW-620 colon, -66.2% (active); with MCF7 breast, -61.4% (active); in the assay with HCT-116 colon, -76.7% (active); in the assay with HCC-2998 colon it was -91.5% (active); in the assay with KM12 colon, -43.8% (active). The growth with MDA-MB-468 breast is -62.3% (active).

Turning to `Cc1ccc([C@H]2C(C(=O)c3ccc(Cl)cc3)C3(N[C@@H]2c2ccccc2)C(=O)Nc2ccc(Cl)cc23)cc1` (stereo partly specified), the growth with SR leukemia was -3.12% (active); in the assay with RPMI-8226 leukemia it was 32.4%; in the assay with OVCAR-8 ovarian, 59.3%; with OVCAR-5 ovarian, 67.5%; in the assay with OVCAR-4 ovarian it was 57.4%; in the assay on SK-OV-3 ovarian it was 67.4%. Further, the growth is 50.9% in the assay with IGROV1 ovarian; 45.8% in the assay with OVCAR-3 ovarian; 74.4% with HS 578T breast; 54.6% with NCI/ADR-RES ovarian; 31.6% in the assay with T-47D breast; 80.9% with BT-549 breast. Besides, the growth in the assay on MDA-MB-435 melanoma is 64.3%; in the assay with SW-620 colon it was 64.1%; in the assay with MCF7 breast, 16.7%; in the assay on HCT-116 colon, 23.7%; in the assay with HCC-2998 colon it was 18.8%; in the assay on KM12 colon, 34.8%. Also, the growth with MDA-MB-468 breast is 47.9%.

Turning to `COc1ccc2c(c1)c(-c1cc(N)n3nc(-c4cn(C)c5ccccc45)cc3n1)cn2C`, the growth is 6.15% (active) in the assay on SR leukemia; -14.5% (active) in the assay with RPMI-8226 leukemia; -94.4% (active) in the assay on OVCAR-8 ovarian; -38.8% (active) in the assay with OVCAR-5 ovarian; -64.2% (active) with OVCAR-4 ovarian; -79.5% (active) in the assay with SK-OV-3 ovarian. In addition, the growth is -40.3% (active) with IGROV1 ovarian; -67.4% (active) with OVCAR-3 ovarian; -20.7% (active) in the assay with HS 578T breast; -17.1% (active) in the assay on NCI/ADR-RES ovarian; -57.4% (active) in the assay with T-47D breast; -22.4% (active) in the assay on BT-549 breast. Further, the growth with MDA-MB-435 melanoma is -75.6% (active); with SW-620 colon it was -58.5% (active); in the assay with MCF7 breast it was -60.6% (active); in the assay with HCT-116 colon, -88.6% (active); with HCC-2998 colon it was -82% (active); in the assay with KM12 colon, -60.6% (active).

With `CC(=O)Nc1ccc(C(=O)NC(=S)Nc2ccc(S(N)(=O)=O)cc2)cc1`, the growth with SR leukemia is 105%; in the assay on RPMI-8226 leukemia, 105%; in the assay with OVCAR-8 ovarian, 94.6%; in the assay with OVCAR-5 ovarian it was 96.5%; in the assay on OVCAR-4 ovarian, 84.9%; in the assay with SK-OV-3 ovarian it was 101%. The growth in the assay on IGROV1 ovarian was 92.3%; with OVCAR-3 ovarian it was 97.7%; with HS 578T breast it was 94.5%; in the assay with NCI/ADR-RES ovarian, 95.9%; in the assay with T-47D breast it was 73.8%; in the assay with BT-549 breast it was 94.4%. Further, the growth with MDA-MB-435 melanoma was 97.5%; in the assay on SW-620 colon, 98%; in the assay with MCF7 breast it was 93%; in the assay with HCT-116 colon, 99.4%; in the assay with HCC-2998 colon, 97.2%; in the assay on KM12 colon it was 97.5%. The growth with MDA-MB-468 breast is 80.2%.

With `CC(C)CSc1nc(NCCc2c[nH]c3ccccc23)c(C#N)c(-c2ccc(Cl)cc2)n1`, the growth is 7.81% (active) in the assay with SR leukemia; 36.3% in the assay with RPMI-8226 leukemia; 76.2% with OVCAR-8 ovarian; 80.5% in the assay on OVCAR-5 ovarian; 78.3% in the assay on OVCAR-4 ovarian; 81.7% with SK-OV-3 ovarian. Also, the growth was 96.2% in the assay on IGROV1 ovarian; 76.4% in the assay with OVCAR-3 ovarian; 51.6% with HS 578T breast; 54.7% with NCI/ADR-RES ovarian; 31.7% in the assay on T-47D breast; 83.5% with BT-549 breast. For the same molecule, the growth with MDA-MB-435 melanoma is 72.5%; in the assay on SW-620 colon, 24.9%; in the assay with MCF7 breast, 16.4%; with HCT-116 colon, 19.5%; in the assay with HCC-2998 colon, 52.3%; with KM12 colon, 35.1%. The growth with MDA-MB-468 breast is 53.9%.

Turning to `COc1cc2c(c(OC)c1OC)C(=O)CC(c1cccc(NC(=O)c3cc(NC(=O)[C@H](C)N)ccc3Cl)c1)O2` (stereo partly specified), the growth in the assay on SR leukemia is 9.41% (active); in the assay on RPMI-8226 leukemia, 4.69% (active); with OVCAR-8 ovarian it was 9.03% (active); in the assay with OVCAR-5 ovarian, 88%; in the assay on OVCAR-4 ovarian, 44.4%; in the assay with SK-OV-3 ovarian, 102%. For the same molecule, the growth is 70.3% in the assay on IGROV1 ovarian; 25.7% with OVCAR-3 ovarian; 66.9% in the assay with HS 578T breast; 11.1% with NCI/ADR-RES ovarian; 18.5% in the assay with T-47D breast; -5.64% (active) in the assay on BT-549 breast. The growth was 2.82% (active) in the assay with MDA-MB-435 melanoma; 18.5% with SW-620 colon; 13.8% with MCF7 breast; 23.4% in the assay with HCT-116 colon; 81% in the assay with HCC-2998 colon; 41.7% in the assay with KM12 colon. For the same molecule, the growth in the assay with MDA-MB-468 breast is 9.2% (active).

Take `COc1cc2c(c(OC)c1OC)C(=O)CC(c1cccc(NC(=O)[C@@H](N)CC(C)C)c1)O2` (stereo partly specified): the growth is 66.9% in the assay with SR leukemia; 108% in the assay on RPMI-8226 leukemia; 94.9% in the assay on OVCAR-8 ovarian; 112% in the assay with OVCAR-5 ovarian; 102% in the assay on OVCAR-4 ovarian; 109% in the assay on SK-OV-3 ovarian. Moreover, the growth was 107% with IGROV1 ovarian; 97.9% with OVCAR-3 ovarian; 88.4% in the assay with HS 578T breast; 99.8% in the assay on NCI/ADR-RES ovarian; 86% with T-47D breast; 94.3% in the assay on BT-549 breast. Besides, the growth was 91.2% in the assay with MDA-MB-435 melanoma; 107% with SW-620 colon; 86.8% with MCF7 breast; 101% in the assay on HCT-116 colon; 117% with HCC-2998 colon; 97.2% with KM12 colon. Further, the growth in the assay with MDA-MB-468 breast is 89.3%.

Turning to `O=S(=O)(Nc1cccc(-n2cnc3cc(-c4ccc(O)cc4)ccc32)c1)C1CC1`, the growth with SR leukemia was 13.2%; in the assay on RPMI-8226 leukemia, 23.9%; in the assay on OVCAR-8 ovarian, 19.8%; with OVCAR-5 ovarian it was 47.1%; with OVCAR-4 ovarian it was 48.3%; with SK-OV-3 ovarian, 35.6%. The growth with IGROV1 ovarian was 35.3%; in the assay on OVCAR-3 ovarian it was 2.82% (active); in the assay on HS 578T breast, -20.1% (active); in the assay on NCI/ADR-RES ovarian, 25.1%; in the assay on T-47D breast, 27.3%; with BT-549 breast, 14.3%. The growth with MDA-MB-435 melanoma was -21.3% (active); in the assay on SW-620 colon, 31.1%; with MCF7 breast, 21.8%; in the assay with HCT-116 colon, 13.4%; in the assay with HCC-2998 colon it was 40.8%; in the assay with KM12 colon it was 6.07% (active). The growth in the assay on MDA-MB-468 breast is 3.78% (active).

These data come from PubChem BioAssay (NCI).
